An excerpt weighted towards active compounds, which were near 18% of everything screened.
IL-1B inflam inh – blocks inflammasome-driven IL-1 beta release | THP-1 LPS/ATP IL-1B secretion, AlphaLISA, 16 h; active compounds read low | 360,000 compounds, 4.7% hits | activity change, % at 57.5 µM | AID 743279; in the data active means activity change below about -50%; inconclusive means mostly about -30% to -49%
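Secreted IL-1B measured by AlphaLISA bead assay after 16 h compound exposure of THP-1 cells; compounds (final up to 57.5 uM) added 1 h before LPS (250 ng/mL) and ATP (1.25 mM) stimulation; lower signal means less secretion.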
TDP1 inh – blocks human tyrosyl-DNA phosphodiesterase 1 | Q9NUW8 | recombinant TDP1, AlphaScreen DNA substrate cleavage | Potency, µM (titrated, usually from 130 µM), for the others: top-dose activity change, negative = inhibition, hits mostly inhibitors | 350,000 compounds, 0.28% hits | AID 485290; further: potency means the concentration at half of the fitted maximal effect; nearly all actives have a fitted effect of over 40% in size
Target sequence (Q9NUW8 whole entry, looked up): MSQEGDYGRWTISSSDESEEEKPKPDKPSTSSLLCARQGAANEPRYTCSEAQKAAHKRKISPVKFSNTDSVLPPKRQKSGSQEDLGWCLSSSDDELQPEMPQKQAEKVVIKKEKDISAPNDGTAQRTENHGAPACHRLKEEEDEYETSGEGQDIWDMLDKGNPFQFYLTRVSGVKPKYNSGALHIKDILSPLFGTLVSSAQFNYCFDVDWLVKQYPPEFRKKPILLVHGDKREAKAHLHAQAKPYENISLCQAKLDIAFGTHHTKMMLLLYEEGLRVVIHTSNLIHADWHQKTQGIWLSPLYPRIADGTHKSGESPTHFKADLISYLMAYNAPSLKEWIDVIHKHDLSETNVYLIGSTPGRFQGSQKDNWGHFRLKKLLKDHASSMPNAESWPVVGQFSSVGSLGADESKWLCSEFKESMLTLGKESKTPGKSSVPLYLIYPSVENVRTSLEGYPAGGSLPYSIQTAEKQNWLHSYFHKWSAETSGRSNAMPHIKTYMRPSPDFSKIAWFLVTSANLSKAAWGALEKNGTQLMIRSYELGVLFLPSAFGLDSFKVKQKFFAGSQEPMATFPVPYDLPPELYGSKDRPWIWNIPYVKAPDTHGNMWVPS
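Signal: AlphaScreen proximity between streptavidin donor and anti-FITC acceptor beads on intact substrate. Reaction: Tdp1 1 nM, substrate 15 nM final, 5 min RT after 15 min compound preincubation.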
DT40 TDP1 no CPT – qHTS for Inhibitors of human tyrosyl-DNA phosphodiesterase 1 (TDP1): qHTS in cells in absence of CPT; DT40 Tdp1-/- hTDP1 cells, no CPT, ATP luminescence, 48 h; Potency, µM (titrated, usually from 46.2 µM), without a hit: at the highest dose activity change, negative = growth inhibition, usual class: inhibitors; 420,000 compounds, 15% hits; AID 686978, 2013; further: potency means the concentration at half of the fitted maximal effect; nearly all actives have a fitted effect of over 55% in size
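No-CPT arm: Tdp1-/-;hTDP1 DT40 cells (400/well) plus compounds, incubated ≥48 hr at 37 °C. Readout CellTiter-Glo luminescence.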
DT40 TDP1 CPT – growth inhibition of DT40 Tdp1-/-;hTDP1 cells with camptothecin (screen for TDP1 inhibitors); chicken DT40 Tdp1-/-;hTDP1 cells + 20 nM CPT, ATP luminescence, 48 h; Potency, µM (series often up to 46.2 µM), for the others: at the top dose activity change, negative = growth inhibition, hits mostly inhibitors; 420,000 compounds, 12% hits; AID 686979; further: potency means the concentration at half of the fitted maximal effect; nearly all actives have a fitted effect of over 55% in size
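Chicken DT40 Tdp1-/- cells stably complemented with human TDP1 were seeded at 400 cells/well in medium containing 20 nM camptothecin, exposed to pin-transferred compounds, and grown at 37 °C for at least 48 hr. Viability was read as ATP luminescence.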
Six1-Eya2 inh – inhibitors of human Six1/Eya2 interaction; Q15475+O00167; AlphaScreen GST-Six1/His-Eya2 binding, biochemical; active compounds read low; activity change, % (concentration not given with the values); 360,000 compounds, 0.56% hits; in the data active means activity change below about -65%; inconclusive means mostly about -30% to -63%
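Six1/Eya2 binding was read as AlphaScreen signal after compounds were pinned into GST-Six1 plus His-tagged Eya2 (5X stock 250/500 nM) in pH 8.0 Tris/NaCl/TCEP buffer, beads added, then incubated 1 h, 37 C, dark.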
CtBP-E1A inh – blocks the CtBP interaction with E1A; AlphaScreen GST-E1A/His-CtBP binding, 1536-well; active compounds read low; activity change, % (concentration not given with the values); 340,000 compounds, 0.49% hits; in the data active means activity change below about -65%; inconclusive means mostly about -30% to -63%
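Steps: dispense buffer (Tris pH 8.0, NaCl 300 mM, TCEP 1 mM, BSA, Tween 20); add 5X protein mix (GST-E1A, His-CtBP, 125 nM each); pin 23 nL compound; 2 h at 37 °C, dark; add 5X beads (50 ug/mL); 1 h; read.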
* hit, by the source's call; [ ] = remark or other dose. Unless noted, the call rests on the fitted dose curve; in most records, active means well fitted curve in the direction sought with a large enough effect; inconclusive means small, poorly fitted or top-dose-only effect, or another doubt; inactive means no such curve, though single readings can be large; an effect the other way counts as inactive or inconclusive. On the % scale 0 is the no-effect control and ±100 the full control effect.

What do the screens show for `O=C(NC(=S)NC1CCCCCC1)c1cncc(Br)c1`?
IL-1B inflam inh: 0; TDP1 inh: 1%; DT40 TDP1 no CPT: -27%; DT40 TDP1 CPT: 6%; Six1-Eya2 inh: -2; CtBP-E1A inh: 0

What do the screens show for `O=C(NC1CCCc2c1cnn2-c1cc(F)cc(F)c1)c1ccc[n+]([O-])c1` (stereo unspecified)?
IL-1B inflam inh: 8; TDP1 inh: 1%; DT40 TDP1 no CPT: -4%; DT40 TDP1 CPT: -3%; Six1-Eya2 inh: -1; CtBP-E1A inh: -2

How did N#CC1=C(N)C(C#N)(C#N)C(c2cccnc2)C2COCC=C12 (stereo unspecified) do in these assays?
IL-1B inflam inh: 0; TDP1 inh: 4%; DT40 TDP1 no CPT: -5%; DT40 TDP1 CPT: 1%; Six1-Eya2 inh: 1; CtBP-E1A inh: 1

How did C(=NN=C1c2ccccc2-c2ccccc21)c1c[nH]c2ccccc12 do in these assays?
IL-1B inflam inh: -103*; DT40 TDP1 no CPT: inconclusive; DT40 TDP1 CPT: inconclusive; Six1-Eya2 inh: inconclusive; CtBP-E1A inh: 1

Results for CCOC(=O)c1cc(CC)sc1NC(=O)c1cc(OCC)c(OCC)c(OCC)c1 ?
IL-1B inflam inh: 6; TDP1 inh: -4%; DT40 TDP1 no CPT: inconclusive; DT40 TDP1 CPT: inconclusive; Six1-Eya2 inh: -8; CtBP-E1A inh: -1

What do the screens show for `Cc1cccc(OCCn2c(SCC(N)=O)nc3ccccc32)c1`?
TDP1 inh: 5%[12.3 µM]; DT40 TDP1 no CPT: 21µM*; DT40 TDP1 CPT: inconclusive

Results for O=C(c1cnn2c(C(F)F)cc(-c3ccccc3)nc12)N1CCN2CCCC2C1 (stereo unspecified) ?
IL-1B inflam inh: -24; TDP1 inh: 9%; DT40 TDP1 no CPT: 4%; DT40 TDP1 CPT: -3%; Six1-Eya2 inh: 5; CtBP-E1A inh: 1

Results for O=C1NC[C@H](Cc2ccc(O)cc2)N(CCc2cc(C(F)(F)F)cc(C(F)(F)F)c2)C1=O ?
IL-1B inflam inh: -6; DT40 TDP1 no CPT: -21%; DT40 TDP1 CPT: -13%; Six1-Eya2 inh: 38; CtBP-E1A inh: -21

What do the screens show for `CC1CC(C)CN(C(=O)COC(=O)/C=C/c2ccco2)C1` (stereo unspecified)?
IL-1B inflam inh: 3; TDP1 inh: 22µM*; DT40 TDP1 no CPT: -8%; DT40 TDP1 CPT: 1%; Six1-Eya2 inh: -1; CtBP-E1A inh: 8

What do the screens show for `O=C1/C(=N\S(=O)(=O)c2cccs2)C([n+]2ccccc2)=C([O-])c2ccccc21`?
IL-1B inflam inh: -63*; DT40 TDP1 no CPT: 2.3µM*; DT40 TDP1 CPT: 2.3µM*; Six1-Eya2 inh: 6

What do the screens show for `CC(C)CC(NC(=O)C(NC(=O)C(Cc1ccc(OCc2ccccc2)cc1)NC(=O)OC(C)(C)C)C(C)C)C(N)=O` (stereo unspecified)?
IL-1B inflam inh: 22; TDP1 inh: 3%; DT40 TDP1 no CPT: 16µM*; DT40 TDP1 CPT: inconclusive; Six1-Eya2 inh: 1; CtBP-E1A inh: 10

Results for CCO[C@H]1OC(C(=O)NCc2nc3ccccc3[nH]2)=C[C@@H](c2ccc(Br)cc2)[C@@H]1CCCO ?
IL-1B inflam inh: -16; DT40 TDP1 no CPT: inconclusive; DT40 TDP1 CPT: inconclusive; Six1-Eya2 inh: -2

Results for Cc1ccc(Cl)cc1NC(=O)CCn1cnc2ccccc2c1=O ?
TDP1 inh: 4%; DT40 TDP1 no CPT: -12%; DT40 TDP1 CPT: 11%

What do the screens show for `C[C@@]12CC[C@H]3[C@@H](CCC4=CC(=O)CC[C@]43C)[C@H]1CC[C@H]2C(=O)CO`?
TDP1 inh: 13%[56.1 µM]

How did Cc1ccccc1C(=O)Nc1ccc2c(c1)C(=O)NC2=O do in these assays?
IL-1B inflam inh: 14; DT40 TDP1 no CPT: -15%; DT40 TDP1 CPT: -13%; Six1-Eya2 inh: 0; CtBP-E1A inh: 3

Results for COc1ccc(C(c2nnnn2C2CCCC2)N2CCN(c3ccccc3)CC2)cc1 (stereo unspecified) ?
IL-1B inflam inh: inconclusive; TDP1 inh: 0%; DT40 TDP1 no CPT: inconclusive; DT40 TDP1 CPT: inconclusive; Six1-Eya2 inh: -18; CtBP-E1A inh: -17

Results for COc1ccc(/C=C2/SC(=S)N(NS(=O)(=O)c3ccc(C)cc3)C2=O)cc1 ?
IL-1B inflam inh: -56*; TDP1 inh: 9%[0.0935 µM]; DT40 TDP1 no CPT: -14%; DT40 TDP1 CPT: -19%; Six1-Eya2 inh: 9; CtBP-E1A inh: -4

How did COc1ccccc1N1CCN(C(=O)c2nn(C)c3c2CS(=O)(=O)c2ccccc2-3)CC1 do in these assays?
IL-1B inflam inh: 2; TDP1 inh: 6%; DT40 TDP1 no CPT: inconclusive; DT40 TDP1 CPT: inconclusive; Six1-Eya2 inh: -2; CtBP-E1A inh: 2

Results for Cc1noc(C)c1COc1ccccc1C(=O)N1CCN(c2cccc(C(F)(F)F)c2)CC1 ?
IL-1B inflam inh: -10; TDP1 inh: 3%; DT40 TDP1 no CPT: 4.6µM*; DT40 TDP1 CPT: 5.2µM*; Six1-Eya2 inh: 0; CtBP-E1A inh: 1

What do the screens show for `COc1ncccc1C(=O)N1CCC(n2nccc2NC(=O)CC(C)C)CC1`?
IL-1B inflam inh: -22; TDP1 inh: 4%; DT40 TDP1 no CPT: -3%; DT40 TDP1 CPT: -5%; Six1-Eya2 inh: 3; CtBP-E1A inh: 18

How did CC(C)C(=O)Nc1cccc(NC2=NS(=O)(=O)c3ccccc32)c1 do in these assays?
TDP1 inh: 1%

How did Cc1ccc(-c2cc(C(F)(F)F)n3ncc(C(=O)N4CCCc5ccccc54)c3n2)cc1 do in these assays?
IL-1B inflam inh: 3; TDP1 inh: 5%; DT40 TDP1 no CPT: -10%; DT40 TDP1 CPT: -28%; Six1-Eya2 inh: 1; CtBP-E1A inh: 9

Results for Cc1ccc2c(c1)c1c(n2CC(O)Cn2c(C)nc3ccccc32)/C(=N\O)CCC1 (stereo unspecified) ?
IL-1B inflam inh: -3; TDP1 inh: 3%; DT40 TDP1 no CPT: 23µM*; DT40 TDP1 CPT: 23µM*; Six1-Eya2 inh: -18; CtBP-E1A inh: -8

How did CCCCCCNC(=O)CCc1c(C)nc2nc(-c3cc(OC)cc(OC)c3)nn2c1C do in these assays?
TDP1 inh: -7%; DT40 TDP1 no CPT: 16µM*; DT40 TDP1 CPT: inconclusive

What do the screens show for `N#C/C(=C\c1ccccc1)C(=O)N(c1ccccn1)C1CCCCC1`?
IL-1B inflam inh: -98*; TDP1 inh: 5%; DT40 TDP1 no CPT: 18µM*; DT40 TDP1 CPT: inconclusive; Six1-Eya2 inh: -8; CtBP-E1A inh: 1
